Reference: PubChem BioAssay (NCATS)
Active and inactive are the calls of the source. Calls follow the shape of the full dose curve.

Experiments:
Assay in all cases: Confirmatory Screen for Target Class Profiling of Small Molecule Inhibitors of Methyltransferases (AID 1745852); as to activity change, negative = inhibition: % is scaled to controls: 0 for no effect and ±100 for the full control effect
[1] = target: Catechol O-methyltransferase (Homo sapiens) (UniProt P21964); conditions: MTase-Glo luminescence, SAH detection, recombinant enzyme; measured here: COMT max response; stronger effect = lower value
[2] = target: Guanidinoacetate N-methyltransferase (Homo sapiens) (UniProt Q14353); conditions: MTase-Glo luminescence, SAH detection, recombinant enzyme; activity change, negative = inhibition: at 57.3 µM (top of the series) unless noted; series mostly up to 57.3 µM
[3] = target: Nicotinamide N-methyltransferase (Homo sapiens) (UniProt P40261); conditions: MTase-Glo luminescence, SAH detection, recombinant enzyme; measured here: NNMT max response; stronger effect = lower value
[4] = target: Phenylethanolamine N-methyltransferase (Homo sapiens) (UniProt P11086); conditions: MTase-Glo luminescence, SAH detection, recombinant enzyme; measured here: PNMT max response; stronger effect = lower value
Potency is read from the fitted curve at half-maximal effect.

Chain of Catechol O-methyltransferase (Homo sapiens) (P21964 whole entry, looked up): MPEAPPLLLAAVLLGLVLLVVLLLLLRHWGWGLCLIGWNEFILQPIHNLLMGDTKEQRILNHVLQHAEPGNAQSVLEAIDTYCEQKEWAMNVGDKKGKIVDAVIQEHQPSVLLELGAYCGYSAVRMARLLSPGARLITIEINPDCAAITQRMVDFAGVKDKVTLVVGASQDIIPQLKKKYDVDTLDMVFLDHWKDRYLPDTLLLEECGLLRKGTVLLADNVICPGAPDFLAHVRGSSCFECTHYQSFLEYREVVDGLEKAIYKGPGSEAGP
Chain of Phenylethanolamine N-methyltransferase (Homo sapiens) (P11086 whole entry, looked up): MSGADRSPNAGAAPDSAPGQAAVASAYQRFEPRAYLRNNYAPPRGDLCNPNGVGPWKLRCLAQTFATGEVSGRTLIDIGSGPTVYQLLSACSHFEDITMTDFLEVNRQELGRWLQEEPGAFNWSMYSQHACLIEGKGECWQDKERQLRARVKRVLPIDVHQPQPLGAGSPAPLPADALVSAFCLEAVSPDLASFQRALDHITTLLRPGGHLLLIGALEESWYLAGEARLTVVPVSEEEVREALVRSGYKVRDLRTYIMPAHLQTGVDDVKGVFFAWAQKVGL
Chain of Nicotinamide N-methyltransferase (Homo sapiens) (P40261 whole entry, looked up): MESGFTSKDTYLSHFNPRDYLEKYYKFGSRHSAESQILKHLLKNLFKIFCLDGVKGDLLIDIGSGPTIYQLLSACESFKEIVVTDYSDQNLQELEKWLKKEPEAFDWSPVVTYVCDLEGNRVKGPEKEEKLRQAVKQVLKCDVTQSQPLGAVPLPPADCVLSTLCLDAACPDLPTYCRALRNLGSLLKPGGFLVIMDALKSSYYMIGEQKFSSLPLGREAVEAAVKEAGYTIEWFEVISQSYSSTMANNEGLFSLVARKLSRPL

Row | SMILES | activity [1] [%] | activity change, negative = inhibition [2] | activity [3] [%] | activity [4] [%] | Potency [2]
1 | COc1ccc(OC)c(CN2CCNc3cc(-c4ccnc(C)c4)ncc3C2)c1 | 6.21 | 6.12% [at 85.7 µM] | -5.07 | 4.8 | –
2 | COc1ccccc1-c1[nH]nc2ncc(C(=O)N3CCN(Cc4ccccc4)CC3)nc12 | -51.3 | – | -37.2 | -61.8 | 35 µM (active)
3 | COc1ccc(CCN2C(=O)c3cc4occc4n3CC2(C)C(=O)NC2CCCCC2)cc1OC (stereo not given) | 2.48 | 0% | -47.9 | 1.36 | –
4 | COc1ncccc1-c1cc2c(ccn2CC2CCN([S+](C)(=O)[O-])CC2)c(N2CCOCC2)n1 | -8.55 | 1.38% | -94.7 | -10.8 | –
5 | CCCC1c2cccn2CCN1C(=O)NC1(CC(=O)OCC)CCCCC1 (stereo not given) | -3.29 | -0.613% | -5.96 | -9.82 | –
6 | COc1cc2c(cc1O)NC(=O)CC2c1cn[nH]c1-c1cc(C)ccc1C (stereo not given) | -13.7 | 2.11% | -6.25 | -21.7 | –
7 | Cn1nccc1-c1cc2c(cn1)CN(Cc1ccncc1)CCN2 | 1.75 | 1.99% [at 85.7 µM] | -4.82 | 0.453 | –
8 | CN(C)CCOCC1(C)COc2ccc(C(=O)Nc3ccc4[nH]ccc4c3)cc2N1 (stereo not given) | 1.58 | 9.89% [at 85.7 µM] | 2.73 | 0.534 | –
9 | Cc1ccc2c(c1)c(-n1cccc1)c1n2CC(C)(C(=O)NCCC(C)C)N(Cc2cccnc2)C1=O (stereo not given) | 4.4 | 0% | -51.8 | 0 | –
10 | O=C(c1ccc2c(=O)nc3c(-c4ccc(Cl)cc4)n[nH]n3c2c1)N1CCN(Cc2ccccc2)CC1 | -8.28 | 1.01% | -22.4 | -11.1 | –
11 | O=C(CCn1c(=O)[nH]c2cc(S(=O)(=O)N3CCCCC3)ccc21)Nc1ccc(Cl)cc1 | -1.03 | 0% | -18.8 | -3.3 | –
12 | COc1ccc(OC)c2c1cc1n2CC(C)(C(=O)NC2CCCCC2)N(Cc2cccnc2)C1=O (stereo not given) | -8.96 | -5.74% | -28.2 | -10.7 | –
13 | CNc1cc(C2CC(NC(=O)COc3ccc(Cl)cc3C)C2)nc(N)n1 (stereo not given) | 7.09 | 2.13% | -5.16 | 6.12 | –
14 | CCNc1nccc(N2CCC(CC(=O)NCC(C)C)CC2)n1 | -2.4 | -5.08% | -6.4 | -1.27 | –
15 | COc1ccc(CN2CCCC(COc3ccccc3C(=O)NC3CC3)C2)c(OC)c1 (stereo not given) | 4.91 | 4.18% | 1.02 | 1.19 | –
